Results filed as inconclusive are left out. A call without a number means that no potency is given here. Activity calls are given as the source filed them. The call rests on the fitted dose curve; in most records, active means well fitted cell-killing curve with a large enough effect; inconclusive means small, poorly fitted or top-dose-only effect; inactive means flat fitted curve, though single readings scatter.
Further: nearly all actives have a fitted effect of over 55% in size.

The first test is described as follows: Cell Viability - LYMP2-015 (AID 971).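 Further: cells exposed to compound for 24 h.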 The following applies: LYMP2-015 lymphoblastoid cell viability; series mostly up to 92.2 µM. The method, boiled down: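 qHTS cytotoxicity: 2500 cells/well, 5 hr 37 C, compound 24 hr 37 C, CellTiter-Glo 30 min RT, luminescence. Loss of ATP = toxicity; AC50 via standard Hill fit.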
Regarding `CCN(C(=O)N(CC)c1ccccc1)c1ccccc1`, the Potency result is “inactive”.

For `CCNc1cc(O)ccc1C`, the Potency result is “inactive”.

As for `Cc1ccc(C(=O)O)cc1`, the Potency result was “inactive”.

Regarding `C=Cc1ccccn1`, the Potency result is “inactive”.

On to `CC(C)C(C)C`, for which the Potency entry is “inactive”.

On to `CCCCC(=O)N(C)C`, for which the Potency result was “inactive”.

Regarding `Nc1cc(S(=O)(=O)O)ccc1O`, the Potency result was “inactive”.

On to `O=C1OC(=O)c2c(Br)c(Br)c(Br)c(Br)c21`, for which the Potency result is “inactive”.

With `Cc1cccc2sc(N)nc12`, the Potency entry was “inactive”.

In the case of `CN(C)c1cccc(O)c1`, the Potency result is “inactive”.

As for `BrC(Br)C(Br)Br`, the Potency result is “inactive”.

Take `CC(=O)c1ccccn1`: the Potency entry was “inactive”.

Take `O=P(O)(OCc1ccccc1)OCc1ccccc1`: the Potency result is “inactive”.

For the compound `CC(N)CN` (stereo not given), the Potency result is “inactive”.

For the compound `OC1CCCC1`, the Potency entry was “inactive”.

In the case of `Cc1ccc(N(C)C)cc1`, the Potency entry is “inactive”.

With `OCCO`, the Potency result was “inactive”.

Turning to `Cc1ccc2nc(-c3ccc(N)cc3)sc2c1S(=O)(=O)O`, the Potency result is “inactive”.

Consider `CCOC(=O)OCC`, for which the Potency entry was “inactive”.

For `Nc1cccc(C(F)(F)F)c1`, the Potency result was “inactive”.

Turning to `ClCCl`, the Potency entry is “inactive”.

Turning to `CN(C)CCCCl`, the Potency entry is “inactive”.

Regarding `CC(=O)c1cccc([N+](=O)[O-])c1`, the Potency entry is “inactive”.

With `O=C(O)c1ccccc1Cl`, the Potency entry was “inactive”.

Turning to `CSCCC=O`, the Potency entry was “inactive”.

For `C=C(C)OC(C)=O`, the Potency entry is “inactive”.

Take `C1CCCC1`: the Potency entry was “inactive”.

As for `CCCCCCCCC/C=C/CC1CC(=O)OC1=O` (stereo not given), the Potency entry is “inactive”.

Turning to `Cc1cc(C)cc(O)c1`, the Potency result is “inactive”.

For the compound `CCC(O)C(C)(C)C` (stereo not given), the Potency result is “inactive”.

With `CCCCCCCCC`, the Potency result was “inactive”.

As for `CCCCCCCCCCCCC1CO1` (stereo not given), the Potency entry is “inactive”.

For `CC(=O)c1nccs1`, the Potency result was “inactive”.

Take `Clc1ccc(Cl)c(Cl)c1Cl`: the Potency entry was “inactive”.

For `CC/C=C/C#N`, the Potency result was “inactive”.

Turning to `NC(=S)NNC(N)=S`, the Potency entry is “inactive”.

Regarding `Cc1ccc(C(C)(C)C)cc1`, the Potency result is “inactive”.

`O=Cc1cccc(Br)c1`: the Potency result was “inactive”.

In the case of `Cc1ccc(C)c(N)c1`, the Potency result was “inactive”.

`CC(C)c1ccccc1`: the Potency result was “inactive”.

A further test in a line: Cell Viability - LYMP2-017 (AID 972).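 Further: cells exposed to compound for 24 hours at 37 °C.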 The following applies: LYMP2-017 lymphoblastoid cell viability; series mostly up to 92.2 µM. The procedure, abridged: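 Luminescent ATP read-out (CellTiter-Glo, 30 min RT) reports viable cell number. Cells: human lymphoblastoid line, 2500 per well, 5 hr preincubation, 24 hr compound exposure at 37 C. AC50 is derived from qHTS concentration-response data using the standard Hill model.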
For the compound `CCN(C(=O)N(CC)c1ccccc1)c1ccccc1`, the Potency result was “inactive”.

Consider `CCNc1cc(O)ccc1C`, for which the Potency result was “inactive”.

Consider `Cc1ccc(C(=O)O)cc1`, for which the Potency entry was “inactive”.

Take `C=Cc1ccccn1`: the Potency entry was “inactive”.

Consider `CC(C)C(C)C`, for which the Potency entry was “inactive”.

`CCCCC(=O)N(C)C`: the Potency entry is “inactive”.

In the case of `Nc1cc(S(=O)(=O)O)ccc1O`, the Potency entry is “inactive”.

Take `O=C1OC(=O)c2c(Br)c(Br)c(Br)c(Br)c21`: the Potency entry is “inactive”.

On to `Cc1cccc2sc(N)nc12`, for which the Potency entry is “inactive”.

With `CN(C)c1cccc(O)c1`, the Potency result is “inactive”.

As to `BrC(Br)C(Br)Br`, the Potency result was “inactive”.

On to `CC(=O)c1ccccn1`, for which the Potency result is “inactive”.

In the case of `O=P(O)(OCc1ccccc1)OCc1ccccc1`, the Potency result was “inactive”.

On to `CC(N)CN` (stereo not given), for which the Potency result is “inactive”.

For the compound `OC1CCCC1`, the Potency result is “inactive”.

Consider `Cc1ccc(N(C)C)cc1`, for which the Potency result was “inactive”.

In the case of `OCCO`, the Potency result is “inactive”.

As for `Cc1ccc2nc(-c3ccc(N)cc3)sc2c1S(=O)(=O)O`, the Potency entry is “inactive”.

`CCOC(=O)OCC`: the Potency result is “inactive”.

For the compound `Nc1cccc(C(F)(F)F)c1`, the Potency result was “inactive”.

As to `ClCCl`, the Potency result is “inactive”.

Consider `CN(C)CCCCl`, for which the Potency entry is “inactive”.

`CC(=O)c1cccc([N+](=O)[O-])c1`: the Potency result was “inactive”.

Consider `O=C(O)c1ccccc1Cl`, for which the Potency entry is “inactive”.

Turning to `CSCCC=O`, the Potency entry is “inactive”.

As to `C=C(C)OC(C)=O`, the Potency entry was “inactive”.

For `C1CCCC1`, the Potency entry is “inactive”.

On to `CCCCCCCCC/C=C/CC1CC(=O)OC1=O` (stereo not given), for which the Potency result is “inactive”.

For the compound `Cc1cc(C)cc(O)c1`, the Potency entry is “inactive”.

As to `CCC(O)C(C)(C)C` (stereo not given), the Potency result is “inactive”.

For the compound `CCCCCCCCC`, the Potency result was “inactive”.

Consider `CCCCCCCCCCCCC1CO1` (stereo not given), for which the Potency result was “inactive”.

Turning to `CC(=O)c1nccs1`, the Potency entry was “inactive”.

As to `Clc1ccc(Cl)c(Cl)c1Cl`, the Potency result was “inactive”.

In the case of `CC/C=C/C#N`, the Potency entry was “inactive”.

For `NC(=S)NNC(N)=S`, the Potency result was “inactive”.

`Cc1ccc(C(C)(C)C)cc1`: the Potency result was “inactive”.

As to `O=Cc1cccc(Br)c1`, the Potency result is “inactive”.

For `Cc1ccc(C)c(N)c1`, the Potency entry is “inactive”.

For `CC(C)c1ccccc1`, the Potency entry was “inactive”.

A short description of another test: Cell Viability - LYMP2-019 (AID 973).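 Further: cells exposed to compound for 24 h at 37 °C.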 The following applies: LYMP2-019 lymphoblastoid cell line viability; series mostly up to 92.2 µM. The method, boiled down: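 qHTS, 1536-well; 2500 cells/well; 5 hr pre-incubation, 24 hr compound exposure, 37 C; CellTiter-Glo added, 30 min RT; luminescence read; AC50 via standard Hill equation.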
With `CCN(C(=O)N(CC)c1ccccc1)c1ccccc1`, the Potency result is “inactive”.

With `CCNc1cc(O)ccc1C`, the Potency result is “inactive”.

With `Cc1ccc(C(=O)O)cc1`, the Potency entry was “inactive”.

`C=Cc1ccccn1`: the Potency entry is “inactive”.

Consider `CC(C)C(C)C`, for which the Potency entry was “inactive”.

In the case of `CCCCC(=O)N(C)C`, the Potency entry was “inactive”.

As for `Nc1cc(S(=O)(=O)O)ccc1O`, the Potency entry is “inactive”.

On to `O=C1OC(=O)c2c(Br)c(Br)c(Br)c(Br)c21`, for which the Potency result was “inactive”.

Regarding `Cc1cccc2sc(N)nc12`, the Potency entry is “inactive”.

Turning to `CN(C)c1cccc(O)c1`, the Potency entry was “inactive”.

For `BrC(Br)C(Br)Br`, the Potency result was “inactive”.

`CC(=O)c1ccccn1`: the Potency result is “inactive”.

`O=P(O)(OCc1ccccc1)OCc1ccccc1`: the Potency entry is “inactive”.

On to `CC(N)CN` (stereo not given), for which the Potency result was “inactive”.

In the case of `OC1CCCC1`, the Potency entry was “inactive”.

In the case of `Cc1ccc(N(C)C)cc1`, the Potency entry was “inactive”.

As to `OCCO`, the Potency entry was “inactive”.

Take `Cc1ccc2nc(-c3ccc(N)cc3)sc2c1S(=O)(=O)O`: the Potency result was “inactive”.

On to `CCOC(=O)OCC`, for which the Potency entry was “inactive”.

With `Nc1cccc(C(F)(F)F)c1`, the Potency entry is “inactive”.

With `ClCCl`, the Potency result is “inactive”.

Take `CN(C)CCCCl`: the Potency entry was “inactive”.

For the compound `CC(=O)c1cccc([N+](=O)[O-])c1`, the Potency entry was “inactive”.

As for `O=C(O)c1ccccc1Cl`, the Potency entry is “inactive”.

With `CSCCC=O`, the Potency result was “inactive”.

For `C=C(C)OC(C)=O`, the Potency entry was “inactive”.

`C1CCCC1`: the Potency entry was “inactive”.

For the compound `CCCCCCCCC/C=C/CC1CC(=O)OC1=O` (stereo not given), the Potency entry was “inactive”.

With `Cc1cc(C)cc(O)c1`, the Potency entry is “inactive”.

On to `CCC(O)C(C)(C)C` (stereo not given), for which the Potency entry was “inactive”.

As for `CCCCCCCCC`, the Potency entry is “inactive”.

Regarding `CCCCCCCCCCCCC1CO1` (stereo not given), the Potency entry was “inactive”.

For `CC(=O)c1nccs1`, the Potency result was “inactive”.

Turning to `Clc1ccc(Cl)c(Cl)c1Cl`, the Potency entry is “inactive”.

With `CC/C=C/C#N`, the Potency entry is “inactive”.

Take `NC(=S)NNC(N)=S`: the Potency entry is “inactive”.

As for `Cc1ccc(C(C)(C)C)cc1`, the Potency entry is “inactive”.

As to `O=Cc1cccc(Br)c1`, the Potency entry was “inactive”.

On to `Cc1ccc(C)c(N)c1`, for which the Potency result is “inactive”.

As for `CC(C)c1ccccc1`, the Potency result was “inactive”.

For the origin of these results see PubChem BioAssay (NCATS).
